HPGD inh: HPGD (human) dehydrogenase inhibition; 150,000 tested, 4.3% active; Potency, µM, for inactives: at the highest dose activity change, negative = inhibition, actives largely listed as inhibitors; purified HPGD, NADH fluorescence kinetic, PGE2 substrate; P15428; active = well fitted inhibition curve with a large enough effect, not every such curve was filed as active; inconclusive = small, poorly fitted or top-dose-only effect, or another doubt; inactive = no such curve, though single readings can be large or run the other way; also: % is scaled to controls: 0 for no effect and ±100 for the full control effect
Target sequence (P15428 whole entry, looked up): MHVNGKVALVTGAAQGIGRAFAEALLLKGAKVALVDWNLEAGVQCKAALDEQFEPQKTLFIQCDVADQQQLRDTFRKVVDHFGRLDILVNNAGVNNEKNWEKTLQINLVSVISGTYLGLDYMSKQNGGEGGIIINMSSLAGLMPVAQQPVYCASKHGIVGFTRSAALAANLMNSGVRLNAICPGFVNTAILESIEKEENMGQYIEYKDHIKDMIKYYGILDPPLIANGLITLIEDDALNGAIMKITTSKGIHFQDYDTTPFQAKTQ
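20 nM HPGD preincubated 15 min at room temperature with compound in 50 mM Tris-HCl pH 8, 0.01% Tween 20. Started with 1 mM NAD+ and 30 uM prostaglandin E2; NADH fluorescence (360/450 nm) read 5 times over 30-s intervals, last minus first.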
LMNA splice mod: LMNA splicing modulation. HeLa LMNA splicing GFP/RFP minigene ratio, 48 h. Potency, µM (top dose mostly 46.1 µM), for the others: top-dose ratio change, negative = inhibition, actives largely listed as inhibitors. 200,000 tested, 0.01% active; active = well fitted inhibition curve with a large enough effect in the signal ratio, with a control signal flat, not every such curve was filed as active; inconclusive = small, poorly fitted or top-dose-only effect, or effect the other way, or a change in a side signal; the % refers to the signal ratio; also: % is scaled to controls: 0 for no effect and ±100 for the full control effect
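Read-out is the ratio of GFP to DsRed2 object intensity, acquired by 488 nm laser-scanning cytometry on HeLa lamin A-EGFP minigene reporter cells. Compound incubation 48 hrs at 37 °C in Opti-MEM with 2% FBS; DMSO 0.5% final.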
HTT cytoprotect: Huntington cell model cytoprotection by ATP luminescence | PC12 HTT-Q103 induced, cytoprotection, ATP luminescence, 40 h | Potency, µM (series often up to 56.4 µM), for the others: cytoprotection (ATP increase), hits mostly activators | 230,000 tested, 0.14% active | AID 1471; also: % of control where 0% means no effect; nearly all actives have a fitted effect of over 45% in size
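Readout: ATPlite luminescence (ATP level). Model: stable PC12, inducible Htt exon1 Q103-GFP. Inducer: tebufenozide, 100 nM final. Compounds: dose series. No G418 in medium.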
ALDH1A1 inh: inhibitors of human aldehyde dehydrogenase 1A1. P00352. Purified ALDH1A1, NADH fluorescence, propionaldehyde substrate. Potency, µM (series often up to 75.3 µM), for the others: top-dose activity, negative = inhibition, hits mostly inhibitors. 220,000 tested, 7.3% active. AID 1030; active = well fitted inhibition curve with a large enough effect, not every such curve was filed as active; inconclusive = small, poorly fitted or top-dose-only effect, or another doubt; inactive = no such curve, though single readings can be large or run the other way;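 also: plate controls were no enzyme wells and a reference inhibitor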
HttQ103 aggreg: mutant huntingtin aggregation inhibition. AID 1688. Potency, µM (top dose mostly 46.1 µM), for the others: at the highest dose activity change, negative = inhibition, hits mostly inhibitors. 220,000 tested, 1.1% active. PC12 HttQ103-GFP aggregates, Acumen cytometry, 40 h; also: % is scaled to controls: 0 for no effect and ±100 for the full control effect; nearly all actives have a fitted effect of over 60% in size
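Aggregates are detected as GFP objects 1–25 µm with signal 6 STDEV over background in lysates of induced PC12 cells. These carry Huntingtin exon 1 with 103 glutamines fused to GFP under an ecdysone promoter; compounds titrated.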
Active calls of the source: *; [ ] = another dose, or the depositor's remark. This is a sample that favours compounds with a hit; in the whole collection about 8.8% have one here. Unless noted, calls follow the shape of the dose curve; as a rule, active = well fitted curve in the direction sought with a large enough effect; inconclusive = small, poorly fitted or top-dose-only effect, or another doubt; inactive = no such curve, though single readings can be large; an effect the other way counts as inactive or inconclusive. Potency is read from the fitted curve at half-maximal effect.

Cn1c(SCC(=O)N/N=C/C=C/c2ccco2)nc2ccccc21 was read as HPGD inh -25%, LMNA splice mod 6%, ALDH1A1 inh 14µM* and HttQ103 aggreg inconclusive.
`Cc1nn(-c2ccc(C(=O)O)cc2)c2c1C(=O)CC(C)(C)C2` gave HTT cytoprotect 24%[10 µM] and HttQ103 aggreg 9%[9.22 µM].
For C=CCn1c(SCC(=O)NC(=O)NCc2ccco2)nc2sc(C)c(C)c2c1=O the results were HPGD inh -9%, LMNA splice mod -2%, HTT cytoprotect -17%, ALDH1A1 inh 0% and HttQ103 aggreg -2%.
COc1ccc(C(NC(=O)c2cccc(F)c2)c2ccccc2)cc1 (configuration not stated) was read as LMNA splice mod inconclusive, HTT cytoprotect 1%[10 µM], ALDH1A1 inh inconclusive and HttQ103 aggreg 16%.
`COC(=O)c1ccc(Cl)cc1NC(=O)N1CC(C)Oc2ccccc21` (configuration not stated) gave LMNA splice mod 3%[46 µM].
Screening COc1ccccc1/C=c1\sc2nc(-c3ccccc3OC)nn2c1=O returned HPGD inh -8%, LMNA splice mod 12%, HTT cytoprotect 2%, ALDH1A1 inh 6% and HttQ103 aggreg 1%.
`O=C(CN1C(=O)C2(OCCO2)c2ccccc21)c1ccc(Br)cc1` gave LMNA splice mod inconclusive, HTT cytoprotect -13%, ALDH1A1 inh 14µM* and HttQ103 aggreg 5%.
`Cc1ccc2c(c1)CCCN2C(=O)c1ccco1` gave HPGD inh -5%, LMNA splice mod 3%, HTT cytoprotect -17%, ALDH1A1 inh -8% and HttQ103 aggreg 2.5µM*.
Screening CC(=O)NNc1cccc(Cl)n1 returned HPGD inh -5%, LMNA splice mod 16%, HTT cytoprotect -1%, ALDH1A1 inh inconclusive and HttQ103 aggreg 19%.
`C=CCNC(=O)CSc1cc([N+](=O)[O-])cc(S(=O)(=O)Cc2ccccc2)c1` gave HPGD inh inconclusive, LMNA splice mod 10%, HTT cytoprotect 9%[10 µM], ALDH1A1 inh 4.5µM* and HttQ103 aggreg 7%.
Screening O=[N+]([O-])c1ccc(N/N=C/c2c[nH]c3ccccc23)cc1 returned HPGD inh -3%, LMNA splice mod 1%[0.0737 µM], HTT cytoprotect -29%, ALDH1A1 inh -16% and HttQ103 aggreg 6%.
`Cn1ccnc1/C(=N\NC(=O)c1ccccc1)c1cccc([N+](=O)[O-])c1` gave LMNA splice mod inconclusive, HTT cytoprotect -7%, ALDH1A1 inh inconclusive and HttQ103 aggreg -8%.
`CC(C)=CCNc1ncnc2c1c(C#N)cn2[C@H]1O[C@@H](CO)[C@@H](O)[C@@H]1O` gave HPGD inh -5%, HTT cytoprotect -39%[10 µM] and ALDH1A1 inh -8%[13.5 µM].
For COc1ccc(C(=O)NCC(=O)OCC(=O)NCc2cccs2)cc1 the results were LMNA splice mod 6%[46 µM], HTT cytoprotect -13%, ALDH1A1 inh inconclusive and HttQ103 aggreg 0%.
`O=C(Nc1ccncc1)c1ccc2c(c1)C(=O)N(CC1CCCO1)C2=O` (configuration not stated) gave HPGD inh -17%, LMNA splice mod 16%, ALDH1A1 inh 5.6µM* and HttQ103 aggreg 15%.
Screening O=C(Nc1ccc2nc(SCC(=O)N3CCc4ccccc43)sc2c1)c1cccc(F)c1 returned LMNA splice mod 0%[46 µM].
Cc1ccc(-n2nc(C)c(Sc3ccccc3[N+](=O)[O-])c2N)cc1 was read as HPGD inh inconclusive, LMNA splice mod inconclusive, ALDH1A1 inh 10µM* and HttQ103 aggreg -19%.
For COc1cc(NC(=O)CN2c3ccccc3S(=O)(=O)c3ccccc32)cc(OC)c1 the results were LMNA splice mod -3%[46 µM].
CCCCCCC(=O)Cc1cc(OC)c(OC)cc1/C=C(/C(C)=O)C(=O)OC was read as HTT cytoprotect -35%[10 µM] and ALDH1A1 inh -2%[13.5 µM].
`CCN(CC)C(=O)c1ccc(Nc2nnc(C)c3ccccc23)cc1` gave HPGD inh 2.2µM*, LMNA splice mod -13%, HTT cytoprotect -3%[10 µM], ALDH1A1 inh 4µM* and HttQ103 aggreg -4%.
For CSc1nnc(-c2ccccc2Cl)o1 the results were HPGD inh 32µM*, LMNA splice mod 12%, HTT cytoprotect -3%, ALDH1A1 inh 6% and HttQ103 aggreg -2%.
Screening COc1cccc(/C=N/NC(=S)Nc2cccc(S(=O)(=O)N(C)C)c2)c1 returned HTT cytoprotect -21%[10 µM] and HttQ103 aggreg 1%[9.22 µM].
For C=CCNC(=O)c1ccc(N(C)S(=O)(=O)c2ccc(OC)cc2)cc1 the results were HPGD inh 2.8µM*, LMNA splice mod -1%, HTT cytoprotect -22%, ALDH1A1 inh inconclusive and HttQ103 aggreg -7%.
For Cc1cc(C)c2c(NC(=O)CCl)nn(C)c2n1 the results were LMNA splice mod 22%[46 µM], HTT cytoprotect -40%[10 µM], ALDH1A1 inh inconclusive and HttQ103 aggreg inconclusive.
Screening CN1Cc2cc(C(=O)c3cc(Cl)cc(CSc4ncccn4)c3O)cnc2NC1=O returned HPGD inh 14µM*, LMNA splice mod inconclusive, HTT cytoprotect -100%, ALDH1A1 inh 28µM* and HttQ103 aggreg inconclusive.
`Cc1ccccc1C(=O)OCc1cc(=O)n2nc(C(C)C)sc2n1` gave LMNA splice mod -5%[46 µM].
COc1cc(NC(=S)NCc2ccc(S(N)(=O)=O)cc2)c(OC)cc1Cl was read as HPGD inh -30%, LMNA splice mod -1%, HTT cytoprotect 7%[10 µM], ALDH1A1 inh inconclusive and HttQ103 aggreg -22%.
Screening CCN1CCCc2cc(CN(CCN3CCOCC3)C(=S)Nc3cccc(C)c3)ccc21 returned LMNA splice mod -14%[46 µM], HTT cytoprotect -34%, ALDH1A1 inh 7.9µM* and HttQ103 aggreg 0%.
Cc1onc(-c2ccccc2Cl)c1C(=O)NC(=S)Nc1ccccc1F was read as HTT cytoprotect -10%, ALDH1A1 inh 3.2µM* and HttQ103 aggreg -6%[9.22 µM].
C=CCNC(=O)c1ccc2c(=O)n(CCCN3CCCC3=O)c(=S)[nH]c2c1 was read as HTT cytoprotect -27%, ALDH1A1 inh 3.2µM* and HttQ103 aggreg -15%.
`Cc1ccc2cccc(Oc3ccc([N+](=O)[O-])cc3[N+](=O)[O-])c2n1` gave HPGD inh -18%, LMNA splice mod inconclusive, ALDH1A1 inh 3% and HttQ103 aggreg -2%.
NC1=NC(=O)/C(=C\c2cccnc2)S1 was read as LMNA splice mod inconclusive, HTT cytoprotect -20%, ALDH1A1 inh -5% and HttQ103 aggreg 8.9µM*.
Screening COc1ccccc1NS(=O)(=O)c1cc(C(=O)O)ccc1F returned HPGD inh -7% and ALDH1A1 inh 0%.

Screening results from PubChem BioAssay.
